In the library only some 28% were active in any assay of this set; here they are far more common.
CYP2C19 inh – blockers of cytochrome P450 2C19 activity – biochemical, luminescence, ADME assay, primary screen | 96,000 tested, 21% active | CYP2C19 Supersomes, luciferin-H EGE luminescence, 30 min | P33261 | inhibition, % at 5 µM;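 active = CYP2C19 inhibition above a set limit at 5 µM in the primary screen, cut at about 50% in these data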
CYP2C19 activ – human CYP2C19 activators, primary screen, biochemical, luminescence. Cytochrome P450 2C19 (Homo sapiens), P33261. recombinant CYP2C19, luciferin-H EGE luminescence; active compounds read high; 0 = fully inhibited enzyme, 1 = untreated enzyme. activation factor at 5 µM. 96,000 tested, under 10 active. AID 1025, 2008;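 active = activation factor of at least 2 at 5 µM in the primary screen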
CYP2C9 inh – blockers of cytochrome P450 2C9 activity – biochemical, luminescence, ADME assay, primary screen; P11712; CYP2C9 Supersomes, luciferin-H conversion; inhibition, % at 5 µM; 96,000 tested, 20% active;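 active = blocking of liver enzyme CYP2C9 beyond about 50% at 5 µM, limit read from the data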
CYP2C9 act – human CYP2C9 activators, primary screen, biochemical, luminescence; Cytochrome P450 2C9 (Homo sapiens), P11712; recombinant CYP2C9, luciferin-H conversion; active compounds read high; factor 1 = untreated enzyme, 0 = blocked; activation factor at 5 µM; 96,000 tested, 1.4% active;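 active = activation factor of 2 or more for CYP2C9 at a 5 µM dose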
Pyk2 oligo antag – antagonists of Pyk2 self-association, primary screen, Q293 cells, FERM NanoBiT luminescence, HTS; Protein-tyrosine kinase 2-beta (Homo sapiens), Q14289; active compounds read low; z-score (the deposit names both 25 µM and 10 µM); 99,000 tested, 0.83% active; AID 1347419, 2020;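 active = Z-score of -3 or lower, scaled per plate to the spread of control and sample wells; inactive = z-score above -3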;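 also: negative z-score means lost luminescence so less FERM oligomerization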
Target sequence (Q14289 whole entry, looked up): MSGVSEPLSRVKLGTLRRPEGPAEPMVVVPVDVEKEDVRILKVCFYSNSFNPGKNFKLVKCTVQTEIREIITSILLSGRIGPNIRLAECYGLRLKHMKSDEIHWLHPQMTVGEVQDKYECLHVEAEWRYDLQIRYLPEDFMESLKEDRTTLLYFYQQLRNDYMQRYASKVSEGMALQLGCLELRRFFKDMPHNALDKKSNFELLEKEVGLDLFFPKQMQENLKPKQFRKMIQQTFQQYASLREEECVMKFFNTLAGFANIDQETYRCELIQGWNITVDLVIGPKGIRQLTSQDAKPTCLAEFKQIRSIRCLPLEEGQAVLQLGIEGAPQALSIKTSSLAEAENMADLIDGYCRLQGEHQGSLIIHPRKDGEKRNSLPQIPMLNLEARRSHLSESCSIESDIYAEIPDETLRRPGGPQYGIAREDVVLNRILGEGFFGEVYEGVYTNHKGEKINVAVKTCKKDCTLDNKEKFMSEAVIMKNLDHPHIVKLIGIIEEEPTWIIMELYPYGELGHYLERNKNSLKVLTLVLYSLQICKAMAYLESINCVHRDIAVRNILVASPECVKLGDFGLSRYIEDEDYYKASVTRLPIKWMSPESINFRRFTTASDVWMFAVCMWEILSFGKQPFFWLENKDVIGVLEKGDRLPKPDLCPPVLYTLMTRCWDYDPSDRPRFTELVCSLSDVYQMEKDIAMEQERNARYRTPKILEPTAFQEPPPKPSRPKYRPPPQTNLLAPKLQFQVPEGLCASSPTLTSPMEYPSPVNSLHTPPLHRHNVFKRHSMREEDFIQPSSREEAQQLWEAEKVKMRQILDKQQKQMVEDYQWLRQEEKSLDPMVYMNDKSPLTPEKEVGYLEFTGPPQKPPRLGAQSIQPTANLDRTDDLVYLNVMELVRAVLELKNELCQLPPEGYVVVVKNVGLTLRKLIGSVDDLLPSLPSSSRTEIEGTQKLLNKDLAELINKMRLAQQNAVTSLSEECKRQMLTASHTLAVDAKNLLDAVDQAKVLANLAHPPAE
Of the large screens only hits and unclear results are named; the others gave an inactive call.

COc1cc(NC(=O)Cn2nnc(-c3ccncc3)n2)cc(OC)c1	CYP2C19 inh 89.4, CYP2C9 inh 91.7
Cc1ccc(N2C(=O)[C@@H]3[C@H](C2=O)[C@H]2C=CC=NN2[C@@H]3C(=O)Nc2ccc(Cl)cc2)cc1	none
CCCOC(=O)CSC1=C(C#N)C(c2ccccc2Cl)CC(=O)N1 (stereo not drawn)	CYP2C19 inh 95, CYP2C9 inh 96 (no result: Pyk2 oligo antag)
CCOC(=O)c1c(NC(NC(C)=O)C(Cl)(Cl)Cl)sc(C(C)=O)c1C (stereo not drawn)	CYP2C9 inh 53.9
N#Cc1cn(-c2ccccc2)nc1-c1ccco1	none
N#CC1=C(N)OC2=C(C(=O)CCC2)C1C1C=CCCC1 (stereo not drawn)	CYP2C19 inh 84, CYP2C9 inh 73
CCSc1nc2c(c(=O)[nH]1)C(C(C)C)C(C#N)=C(N)O2 (stereo not drawn)	none (no result: Pyk2 oligo antag)
COC(=O)CCS(=O)(=O)c1ccc(Cl)c(Cl)c1	none (no result: Pyk2 oligo antag)
O=C1c2ccccc2C(Nc2ccc(F)cc2F)N1CCN1CCOCC1 (stereo not drawn)	none (no result: Pyk2 oligo antag)
O=C1c2oc3ccccc3c(=O)c2C(c2cccnc2)N1Cc1ccco1 (stereo not drawn)	none
Cc1ccccc1Cn1cc(NC(=O)CSc2nc3c(c(C(F)(F)F)n2)CCc2ccccc2-3)cn1	CYP2C9 inh 81
CCc1ccc(-c2cc(C(=O)Nc3c(C)n(C)n(-c4ccccc4)c3=O)c3ccccc3n2)s1	CYP2C19 inh 51.3
O=C1c2oc3ccccc3c(=O)c2C(c2ccccn2)N1Cc1ccccc1 (stereo not drawn)	none
CC(NC(=O)c1ccc(-c2cc(C(F)(F)F)ccc2Cl)o1)c1ccccc1 (stereo not drawn)	none
c1ccc(-c2nnc3sc(-c4ccncc4)nn23)cc1	none
O=C1[C@H]2[C@@H](C(=O)N1c1cc(Cl)cc(Cl)c1)[C@]1(C(=O)Nc3ccccc31)N1CCC[C@@H]21	CYP2C19 inh 52, CYP2C9 inh 90
CNc1oc(Cc2ccccc2)nc1S(=O)(=O)c1ccccc1	none
O=C(CSc1nnc(-c2cccc(Cl)c2)o1)Nc1ccc2c(c1)OCCO2	none (no result: CYP2C19 inh, CYP2C19 activ, CYP2C9 inh, CYP2C9 act)
CC(=O)N(c1ccc(N(C(C)=O)S(=O)(=O)c2cccs2)cc1)S(=O)(=O)c1cccs1	CYP2C9 inh 73
Cc1ccc(S(=O)(=O)/N=C(\CN2CCCCC2)N2CCOCC2)cc1	CYP2C19 inh 63.6, CYP2C9 inh 52.9
O=S(=O)(NCC1CCCO1)c1ccc(Oc2ccccc2)cc1 (stereo not drawn)	CYP2C19 inh 95.3, CYP2C9 inh 82.7
O=C(CCn1c(=O)sc2ccccc21)NCc1cccs1	none (no result: CYP2C19 inh, CYP2C19 activ, CYP2C9 inh, CYP2C9 act)
O=C(CN(c1ccc(F)cc1)S(=O)(=O)c1ccc2c(c1)OCCO2)N1CCOCC1	none (no result: Pyk2 oligo antag)
O=C(c1cn(-c2ccccc2)nc1-c1ccc(Cl)s1)N1CCOCC1	none
Cc1nc(C(=O)N(C)C)nn1-c1cc(Cl)cc(Cl)c1	none
N#CCSc1ncnc2c1cnn2CCO	none
CCOC(=O)C(C)Sc1ncc(-c2ccc(Cl)cc2)cn1 (stereo not drawn)	none
CCn1c(CNc2ccc(F)cc2)nnc1SCC(=O)OC1CCCCC1	CYP2C9 inh 51
COc1ccc(C2C(C#N)=C(N)OC3=C2C(=O)CC(C)C3)c(OC)c1OC (stereo not drawn)	CYP2C9 inh 58
COc1ccccc1CNC(=O)CSCc1cnn(-c2ccccc2)c1-n1cccc1	CYP2C19 inh 97, CYP2C9 inh 88
Cc1ccc(-c2nnc(CSc3nnc(COc4ccccc4)n3-c3ccccc3)o2)cc1	CYP2C19 inh 92.4, CYP2C9 inh 97.9
C=CCn1c(SCC(=O)Nc2cc(C)c(Cl)cc2OC)nnc1-c1ccco1	none
COC(=O)C(C)n1cnc2c(nnn2Cc2ccc(Cl)cc2)c1=O (stereo not drawn)	none
CCOc1cc(S(=O)(=O)NCc2ccc(OC)cc2)c(OCC)cc1-n1cnnn1	CYP2C9 inh 85.4
Cc1cccc(NC(=O)CC2S/C(=N/c3nccs3)N(C)C2=O)c1 (stereo not drawn)	CYP2C19 inh 54, CYP2C9 inh 80
O=C(CCn1c(=O)[nH]c2ccsc2c1=O)N(CCc1ccccc1)Cc1ccccc1	CYP2C19 inh 65.4, CYP2C9 inh 65.4
CC(C)(C)c1ccc(OCC(=O)OCCNC(=O)c2cccnc2)cc1	none
Cc1ccc2c(c1)c(C)c(C)n2CC(O)CN1CCOCC1 (stereo not drawn)	none (no result: CYP2C19 inh, CYP2C19 activ, CYP2C9 inh, CYP2C9 act)
CCOC(=O)c1[nH]c(C)c(CN(CCc2ccccc2)S(C)(=O)=O)c1C	CYP2C9 inh 55.7 (no result: Pyk2 oligo antag)

Screens deposited in PubChem BioAssay by Sanford-Burnham Center for Chemical Genomics.
